# Reference: ChEMBL document CHEMBL3988442, “University of Dundee, Small-Polar-MMV Screening Library” (2021)
# Screen size: about 38,000 compounds; about 1,200 (3.2%) showed an effect of 50% or more. The median lay at about -58%. Many of the other results were omitted from the sample, so strong results are more common in it than they were.
# Tested on: Plasmodium falciparum
# Experiment: Calibr Malaria Delayed Death Assay SOP
# Format: functional, organism-based
# Set-up: scale not given: in the data most compounds retested in dose-response had high values
# Conditions: concentration 4.99e-06 (unit not given; other assays of the set use mol/L)
row,SMILES,Percent Effect
1,CS(=O)(=O)N1C[C@H]2CCC[C@@]2(COc2ccccn2)C1.O=C(O)C(F)(F)F,2.668%
2,Cc1ccc(N(CC(=O)N2CCCCC2)C(=O)C2CCCO2)cc1 (stereo not given),-77.19%
3,Cc1ccoc1C(=O)N1Cc2c(CN3CCCCC3)nn(C)c2C1.O=CO,-35.59%
4,CC(NCc1cccc(COC2CCCC2)c1)c1cnn(C)c1 (stereo not given),19.99%
5,COc1c(C)cnc(CN(C)C(=O)c2ccccc2O)c1C,-65.02%
6,COCC1c2nnn(C)c2CCN1C(=O)Cc1ccccn1 (stereo not given),-28.75%
7,CS(=O)(=O)NCC1CCCN(Cc2ccc(F)c3cccnc23)C1 (stereo not given),9.25%
8,NC(=O)c1ccc(N2CCCCC2)c(NC(=O)c2ccc(Br)cc2)c1,70.21%
9,COc1cc(CN2CCCC23CCN(c2ccccn2)CC3)ccc1F,1.862%
10,COCC1CN(Cc2ccoc2)Cc2nn(CC3CC3)cc21.O=C(O)C(F)(F)F (stereo not given),-62.03%
11,OCC1(O)CCCN(Cc2ccccc2OCCc2ccccc2)CC1 (stereo not given),64.9%
12,CN(C)C(=O)CN1C[C@@H]2CC[C@H](C1)N(C/C=C/c1ccc(F)cc1)C2,41.87%
13,Cc1csc(N2CCCN(C(=O)Cc3ccc(C)s3)CC2)n1,-98.4%
14,CCOc1cc(C(=O)n2cc(C)cn2)cc(OCC)c1OCC,-156.8%
15,Cc1ccc(S(=O)(=O)N(CC(N)=O)CC(C)C)cc1C,-27.83%
16,CN(Cc1cnn(C)c1)C(=O)CCc1ccc2c(c1)OCO2,-45.89%
17,O=C(NCCNc1ccc(Br)cn1)c1ccc(O)cc1,-25.48%
18,CN1CCCN(c2nccc(-c3cncnc3C3CCCCC3)n2)CC1,59.73%
19,Cc1ccc2cccc(S(=O)(=O)N(C)C3CCCN(C)C3)c2n1 (stereo not given),32.17%
20,CCn1c(C)cc(C(=O)Nc2ccccc2CN(C)C(C)=O)c1C,-65.04%
21,Cn1nc(CN2CCCC2)c2c1CN(CC1CC1)CC2.O=C(O)C(F)(F)F.O=C(O)C(F)(F)F,-21.27%
22,CC(C)c1nc(N2CCC(N3CCCCCC3)CC2)c2cnn(C)c2n1,50.67%
23,Cc1nc(CCN)cc(N(C)Cc2nc3ccc(F)cc3[nH]2)n1,-113.9%
24,c1ccc(CN2CCC(NCCc3ccc4c(c3)CCO4)CC2)nc1,34.15%

row,SMILES,Percent Effect
1,Cc1nc(C2CCNCC2)cc(N(C)CCc2cn[nH]c2)n1,-114.3%
2,Cc1nccn1CC1CCCN(C(=O)Cc2ccsc2)C1 (stereo not given),-60.26%
3,CC(=O)Nc1ccc(CNCC(O)c2ccc(C)cc2)cc1 (stereo not given),-93.75%
4,Cc1ccc(CN2CC[C@H]3CO[C@H](CN(C)C)[C@H]3C2)o1,-9.526%
5,CCn1cc(-c2nn3c(C(C)C)nnc3s2)c(C)n1,-104%
6,CN(C)CCNCC1CCOC(C)(C)C1 (stereo not given),-38.44%
7,CC(C)n1[nH]c(=O)c2c1NC(=O)CC2c1ccncc1 (stereo not given),-11.96%
8,CCc1cnc(N)nc1NCCn1cc(Cl)cn1,54.15%
9,CNS(=O)(=O)c1cccc(C(C)NCc2ccc(C)o2)c1 (stereo not given),21.13%
10,O=C(NCCCNC(=O)c1ccccc1)Nc1ccc(F)cc1F,-135.1%
11,COCC(=O)N1CCC2(COCc3cnc(NCc4ccco4)nc32)C1 (stereo not given),-70.56%
12,Nc1nc2c(c(N3CCCC(c4nnc5ccccn45)C3)n1)CCNC2 (stereo not given),84.29%
13,COc1ccc(-n2ncc(C(C)NC3Cc4ccccc4C3)c2C)cc1 (stereo not given),1.566%
14,CCCn1ncc(CN2C[C@@H]3CCCN3C[C@@H]2Cc2ccccc2)c1C,62.1%
15,O=C(C1CCC1)N1CCC(=O)N(C2CC2)Cc2cc(F)ccc21,-6.345%
16,N#Cc1ccc(CN2CCNC(=O)C2c2cccs2)cc1 (stereo not given),-98.76%
17,Cc1cccc2c(CCNC(=O)NCC[S+](C)[O-])c[nH]c12 (stereo not given),-101.3%
18,N#Cc1cccnc1OC1CCN(S(=O)(=O)c2ccc(F)c(Cl)c2)CC1,-120.1%
19,CCN1CCC2(CC1)CC(NCc1cccc(C)n1)c1ccccc1O2.O=C(O)C(F)(F)F.O=C(O)C(F)(F)F.O=C(O)C(F)(F)F (stereo not given),91.27%
20,Cn1nc(CN2CCCCC2)c2c1CN(C(=O)c1ccccc1)C2,-57.34%
21,Cc1cccc2c1ccn2CC(=O)NC[C@@H]1CCCN2CCCC[C@H]12,70.06%
22,CCOCC1CN(C(=O)c2cccn2C)Cc2cnn(CC3CC3)c21.O=C(O)C(F)(F)F (stereo not given),56.84%
23,CC(C)Nc1nc(N2CCCC2)nc2c1CN(C)CC2,48.45%
24,O=C(NCC1CCOCC1)c1cc(-c2ccc3c(c2)CCO3)n[nH]1,-4.569%

row,SMILES,Percent Effect
1,Cc1ccc(C(CNCc2ccc(C#N)cc2)N2CCOCC2)s1 (stereo not given),50.98%
2,COc1cc(CN2CCCC2)ccc1OC12CCCN(CC1)C2 (stereo not given),-168.7%
3,Cc1ocnc1C(=O)N1CC[C@@H](O)[C@@H](O)[C@H](N2CCC(F)(F)CC2)C1,-140.1%
4,C1CCC(c2nc3c(c(N4CCN5CCCC5C4)n2)CCNCC3)C1 (stereo not given),77.28%
5,COc1ccc(CCNC(C)c2ccc3[nH]c(=O)[nH]c3c2)cc1OC (stereo not given),-75.57%
6,COCC(=O)N1CCC2(CCCN(Cc3cc(OC)ccc3F)C2)C1 (stereo not given),-77.74%
7,COc1ccccc1N1CCC(CNS(=O)(=O)c2c(C)nn(C)c2C)C1 (stereo not given),-22.9%
8,CN(C)C(=O)CN1CCc2ncnc(C3CC3)c2CC1,-29.69%
9,Cc1nc(C)n(CC2CCCN(Cc3nc(-c4ccco4)no3)C2)n1 (stereo not given),-26.23%
10,O=C(O)C(F)(F)F.c1cnc(N2CCC3(CN(CC4CCOC4)C3)C2)nc1 (stereo not given),-18.8%
11,CCOCC1c2c(ncn2C)CCN1C(=O)c1cnc(C)cn1.O=C(O)C(F)(F)F (stereo not given),-51.51%
12,CCC(=O)N1CCC(c2cncc(Oc3cccnc3)n2)CC1,-187.7%
13,COCCN1CCC(NCc2cccc(F)c2)C1 (stereo not given),-58.84%
14,COc1cccc(C2CCCN2C(=O)NCCCn2cccn2)c1 (stereo not given),-100.5%
15,CC(C)(C)C(=O)NCc1nccn1CCc1ccccc1,10.03%
16,COc1ccc(O[C@H]2COCCN(Cc3c[nH]c4ccccc34)C2)cc1,-21.41%
17,Cc1nc2sccn2c1CNc1ccc(C(=O)O)cc1,-70.26%
18,CS(=O)(=O)Cc1ccccc1NCc1cc(Cl)ccc1Cl,-167.2%
19,Cc1nonc1C1CCCN1Cc1ccc(C(=O)Nc2nccs2)cc1 (stereo not given),-15.94%
20,O=C(O)C(F)(F)F.O[C@@H]1CCN(CC2CC2)[C@H]1Cc1ccccc1,63.26%
21,CCOc1cc(C(=O)NS(=O)(=O)c2cccc(C#N)c2)ccc1OC,-127.1%
22,Cc1ccoc1C(=O)N1CC[C@H]2[C@H](C[C@@H](CN3CCCC3)N2C)C1.O=C(O)C(F)(F)F.O=C(O)C(F)(F)F,-53.97%
23,Cc1ccc2c(c1)C(NC(=O)N(C)C)CC21CCN(C)CC1.O=C(O)C(F)(F)F (stereo not given),-16.75%
24,Cc1cc(N2CCCC2)nc(N(C)CCO)c1C#N,-125.9%

row,SMILES,Percent Effect
1,COc1ccccc1CN(Cc1cccc(C)c1)C(=O)[C@@H](N)CC(=O)O,-17.66%
2,CC(C)(C)c1oc(C(N)=O)cc1CN1CCCCC(N)C1 (stereo not given),3.928%
3,O=C(C1CCOCC1)N1CCC2(CCN(Cc3nccs3)CC2)CC1.O=C(O)C(F)(F)F,-69.08%
4,CN(C)C(CNS(=O)(=O)c1cc(F)ccc1F)c1cccn1C (stereo not given),52.76%
5,Cc1sc2nc(C(F)(F)F)nc(N3CCN(S(C)(=O)=O)CC3)c2c1C,-77.64%
6,CCC(NC1CCN(S(C)(=O)=O)CC1)c1cccs1 (stereo not given),-138.1%
7,NC(=O)CCNCc1c(Cl)cccc1N1CCCC1,65.52%
8,CCC[C@@H]1CN(C(=O)c2cc(-c3cccs3)n(C)n2)C[C@H]1N(C)C,-67.73%
9,Cc1nnc(NC(=O)CN2CCCC(Cn3cncn3)C2)s1 (stereo not given),-101.2%
10,Cc1ccc(NC2CCN(C(=O)COc3cccc(F)c3)CC2)nn1,-0.3434%
11,CCN(CC)CC1CN(Cc2nccs2)Cc2nccn2C1.O=C(O)C(F)(F)F.O=C(O)C(F)(F)F (stereo not given),18.43%
12,Cc1cccc(CNCC2COC3(CCCC3)O2)c1C (stereo not given),-41.87%
13,O=C1CC(c2cccs2)c2sc(C(=O)O)c(-c3ccccc3)c2N1 (stereo not given),-70.62%
14,CCN1CCN(S(=O)(=O)c2cc(C)c(Cl)cc2Cl)CC1,62.85%
15,c1csc(C(CNCc2cccc3c2OCO3)N2CCOCC2)c1 (stereo not given),39.98%
16,CCN(Cc1ccncc1)C(=O)CCn1c(C)cc2ccccc21,55.24%
17,CCOc1ccc(CNC(C)c2cccc(S(=O)(=O)NC)c2)cc1 (stereo not given),46.18%
18,CC(C)Nc1ncnc2c1CCNCC2,-47.68%
19,CCS(=O)(=O)Nc1cnn(Cc2cccc(Cl)c2)c1,-156.5%
20,CCN1CCN(S(=O)(=O)c2cc(C)c(C)cc2Br)CC1,25.52%
21,CN(Cc1ccccc1)c1ncccc1CNC1CCC1,69.98%
22,COCCn1ccnc1CN1CCc2[nH]cnc2C1c1ccccn1 (stereo not given),-16.31%
23,O=C(O)Cc1cnc(-c2c(Cl)cccc2Cl)s1,-103%
